# From PubChem BioAssay AID686978 (National Center for Advancing Translational Sciences (NCATS), 2013)
# Among all 420,000 compounds or so, about 64,000 (15%) were called active. Inconclusive results (about 27%) are left out. Calls come from the whole dose curve; as a rule, active = well fitted inhibition curve with a large enough effect; inconclusive = small, poorly fitted or top-dose-only effect; inactive = flat fitted curve, though single readings scatter. Only a sample is shown. Entries that show only a call come without a potency.
# Assay: qHTS for Inhibitors of human tyrosyl-DNA phosphodiesterase 1 (TDP1): qHTS in cells in absence of CPT; note: nearly all actives have a fitted effect of over 55% in size
# Conditions: DT40 Tdp1-/- hTDP1 cells, no CPT, ATP luminescence, 48 h; activity change, negative = growth inhibition: at 46.2 µM (top of the series)
# Source text: Human tyrosyl-DNA phosphodiesterase 1 (TDP1) is a novel repair gene, and we propose to use it as a new target for anticancer drug development. TDP1 is not an essential protein, but under treatment with topoisomerase I poison (camptothecin: CPT), TDP1 works as a critical factor for cell survival. To directly identify novel TDP1 inhibitors active in a cellular environment, we have knocked-out the Tdp1 gene in chicken DT40 cells (Tdp1-/-) and generated a complemented counterpart cells that contains a stable transfection of the human TDP1 gene (Tdp1-/-;hTDP1 cells). For the primary screen, Tdp1-/-;hTDP1 cells will be exposed to small molecules in the presence or absence of CPT, and their growth kinetics will be evaluated after 48 hours by measuring ATP activity. […] The hit compounds will then be evaluated in the presence or absence of CPT using Tdp1-/- cells. […] In tertiary assays, biochemical gel-based assays will be used to assess whether the hit compounds specifically target TDP1.
# To this end, we have screened this cell line against the MLSMR in two primary screens. In one screen we add CPT and in the other we screen in the absence of CPT; this AID represents the screen where CPT was absent.
# NIH Chemical Genomics Center [NCGC]
# NIH Molecular Libraries Probe Centers Network [MLPCN]
# Assay Submitter (PI): Yves Pommier, NCI
# DT40-hTDP1 cells without 20 nM Camptothecin (add 20 microL of DMSO in 1 L of cell culture medium) were dispensed at 400 cells/5microL/well in tissue culture treated 1536-well white wall/solid bottom assay plates (Greiner Bio-One North America, NC, U.S.A.) using a Multidrop Combi 8 channel dispenser (Thermo Fisher, Waltham, MA, USA). 23 nL compounds and controls were transferred using the pin tool (Kalypsys, San Diego, CA, USA) to the assay plates. The assay plates were then incubated at 37 masculineC for a minimum 48 hr. Three microL of Cell Titer Glo solution was added to the plates and incubated at RT in dark for 30 min. Luminescence was read using ViewLux (Perkin Elmer) with 1 sec exposure slow speed, high gain and 2x binning.
# Potency is the fitted concentration of half-maximal effect.
row,Compound,Potency
1,O=C(NC1CCCCC1)C(c1cc2ccccc2o1)n1c(=O)c(-c2ccco2)nc2ccccc21 (stereo unspecified),16.4 µM (active)
2,Cc1ccc2nc(-c3cccnc3)c(NC3CCCC3)n2c1,20.6 µM (active)
3,CC(C)NC(=O)/C(C#N)=C\c1ccc(N(C)C)c(Br)c1,inactive
4,O=C(c1ccccc1)N1CCN(C(=O)N2CCCCC2)CC1,inactive
5,O=C(COC(=O)CCC(=O)c1cccs1)NCc1ccco1,inactive
6,CC(=O)Nc1ccc(S(=O)(=O)N2CCSCC2)cc1,inactive
7,C=CCn1c(P(C)(=O)O)nc2ccccc21,inactive
8,CCCCN(CC)CCCNC(=O)c1nn(C)c2c1CS(=O)(=O)c1ccccc1-2,inactive
9,C/C=C(\C)C(=O)N1CC2(CC(c3cccc(NC(=O)CCCCC)c3)=NO2)C[C@@H]1C(N)=O (stereo partly specified),inactive
10,C=CCN1C(=NC(=O)COc2ccccc2)SC2CS(=O)(=O)CC21 (stereo unspecified),inactive
11,Cc1nn(C(=O)c2c(F)cccc2F)c(C)c1S(=O)(=O)N1CCOCC1,inactive
12,Cc1cc(/C=C2\SC(=O)N(C)C2=O)c(C)n1-c1cccc(C(=O)O)c1,inactive
13,Cc1cccc(C(=O)NC(=S)N2CCN(c3ccc([N+](=O)[O-])cc3)CC2)c1,16.4 µM (active)
14,O=C1C(C=NCC2CCCO2)=C(O)c2ccccc21 (stereo unspecified),inactive
15,O=c1c(/C=N/O)coc2ccc(Cl)cc12,inactive
16,CC1(C(=O)Nc2ccccc2Br)CCN1C(=O)CC1CC1 (stereo unspecified),inactive
17,CCOC(=O)c1ccc(N2C(=O)CC(N3CC(C)OC(C)C3)C2=O)cc1 (stereo unspecified),inactive
18,CCC(C)C(=O)Nc1ccccc1N1CCN(c2ccc(F)cc2)CC1 (stereo unspecified),20.6 µM (active)
19,COc1ccc2c(Cl)c(C(=O)NCc3ccco3)sc2c1,inactive
20,CN(C)c1nc(NN)nc(Nc2ccc(F)cc2)n1,inactive
21,CC[C@H]1OC(=O)[C@H](C)[C@@H](O[C@H]2C[C@@](C)(OC)[C@@H](O)[C@H](C)O2)[C@H](C)[C@@H](O[C@@H]2O[C@H](C)C[C@H](N(C)C)[C@H]2O)[C@](C)(O)C[C@@H](C)[C@@H]2N[C@@H](COCCOC)O[C@H]([C@H]2C)[C@]1(C)O,inactive
22,COc1ccc(N2CCN(CCNC(=O)CCN3C(=O)COc4ccccc43)CC2)cc1,inactive

row,Compound,Potency
1,Cc1cc([N+](=O)[O-])c(=O)[nH]c1C,inactive
2,Cc1ccc2nc3c(cc(C(=O)NC4CCCCC4)c(=N)n3C(C)C)c(=O)n2c1,inactive
3,Cc1[nH]n(-c2cccc(Cl)c2)c(=O)c1-c1ccc(Cl)cc1,16.4 µM (active)
4,C/C(N)=C(\C#N)C(=O)NCCc1ccccn1,inactive
5,CN(C)C(=S)N=c1ssc(=S)n1Cc1ccco1,1.64 µM (active)
6,CCOc1ccc(NC(=O)C2CCCN(C(=O)Nc3ccccc3)C2)cc1 (stereo unspecified),inactive
7,Cc1cc(C)c(C#N)c(Nc2cccc(Br)c2)n1,inactive
8,COc1cc([N+](=O)[O-])cc([N+](=O)[O-])c1NC(=O)N1CCOCC1,inactive
9,Cc1ccc(NC(=O)N2CCC(C(=O)NCc3ccc(F)cc3)CC2)cc1,inactive
10,CCCc1nc2scc(-c3ccc(C)cc3)c2c(=O)n1N,18.4 µM (active)
11,CC1(c2ccc3ccccc3c2)NC(=O)N(CC(N)=O)C1=O (stereo unspecified),inactive
12,COc1ccc(Cl)cc1NC(=O)CSc1nc(=O)[nH]c2c1CCCC2,inactive
13,O=C(O)CCCC(=O)Nc1ccccc1-n1ccnc1,inactive
14,COc1ccc2c(CC(=O)NNC(=O)c3ccccc3F)coc2c1,inactive
15,O=C(NCc1cccnc1)c1ccc2nc([C@@H]3O[C@H](CO)[C@H](O)[C@H](O)[C@H]3O)[nH]c2c1,inactive
16,O=C(CC1C(=O)NCCN1CC(c1ccccc1)c1ccccc1)NCCc1cn[nH]c1 (stereo unspecified),inactive
17,COc1cc(CN2CCCN(C)CC2)c([N+](=O)[O-])cc1OC,inactive
18,O=C(Nc1cccnc1Cl)c1cc(-c2cccc(Cl)c2)on1,inactive
19,Cc1ccc(S(=O)(=O)N2CCC(Oc3ccc(-n4cnnn4)cc3)CC2)cc1,inactive
20,CC(NCC(=O)Nc1ccccc1C(=O)NC1CC1)c1ccccc1Cl (stereo unspecified),inactive
21,COC(=O)c1ccc(OC)c(Cn2c(=O)n(Cc3ccccc3)c(=O)c3c2c2cc(OC)ccc2n3C)c1,inactive
22,CCc1cccc(-n2nnc(-c3nsc(NC(=O)c4ccc(C)cc4)n3)c2C)c1,8.2 µM (active)

row,Compound,Potency
1,CCOc1ccc(CNC(=O)c2cc(=O)[nH]c3ccc(S(=O)(=O)N4CCCCC4)cc23)cc1,inactive
2,CCN(CC)CCN1C(=O)C(=O)/C(=C(/O)c2ccccc2)C1c1ccccc1F (stereo unspecified),inactive
3,Clc1ccc(C[n+]2cc(-c3ccccc3)n3c2CCC3)cc1,5.17 µM (active)
4,COc1ccc(CNS(=O)(=O)c2ccc(NC(=O)N3CCCCC3)cc2)cc1,20.6 µM (active)
5,CN1CCN(CC(O)COCc2ccc3c(c2)OCO3)CC1 (stereo unspecified),inactive
6,CCn1cc(S(=O)(=O)c2cccc(C)c2)c(=O)c2cc(F)c(N3CCN(C)CC3)cc21,inactive
7,CCc1ccc(NC(=O)Cn2ncn3c(cc4ccccc43)c2=O)cc1,inactive
8,COc1cc(C2C(C(=O)c3ccc(C)o3)=C(O)C(=O)N2Cc2cccnc2)ccc1O (stereo unspecified),inactive
9,Cc1ccc(-c2cc(C(=O)N/N=C/C=C/c3ccco3)c3ccccc3n2)cc1C,8.2 µM (active)
10,CCOc1ccc(C2C(C(=O)O)c3ccccc3C(=O)N2CCN2CCOCC2)cc1 (stereo unspecified),inactive
11,CCn1nc(C(=O)NNC(=O)C2CSC3(C)CCC(=O)N23)c2ccccc2c1=O (stereo unspecified),inactive
12,CC1=C(C(=O)Nc2ccc(Cl)cc2)C(c2ccco2)NC(=O)N1 (stereo unspecified),inactive
13,COc1ccc(/C=N/OCc2ccccc2C#N)c(OC)c1,inactive
14,Cc1cnc(CN(C)C(=O)C2CCC(=O)N(CCc3cccc(F)c3)C2)[nH]1 (stereo unspecified),inactive
15,OC[C@@H]1CN(C2CCCC2)C[C@H](n2cnc3c(NC4CCC4)ncnc32)O1,inactive
16,C=CCOc1ccc(/C=C/C(=O)OCC(=O)NC2CCCCCC2)cc1,inactive
17,Cc1ccccc1S(=O)(=O)N1[C@@H](c2cccc(Cl)c2)C(C(=O)OC(C)(C)C)=CC[C@H]1c1ccc(Cl)cc1,16.4 µM (active)
18,COc1ccc(CCNC(=O)c2c3c(nc4ccccc24)C(=O)N(C2CCCCC2)C3)cc1OC,23.1 µM (active)
19,O=C(COC(=O)c1ccccc1F)Nc1cc(S(=O)(=O)N2CCOCC2)ccc1N1CCCC1,inactive
20,O=C(CN1C(=O)NC2(CCCC2)C1=O)NCC1CCCO1 (stereo unspecified),inactive
21,COC(=O)c1ccc(-c2nc3cc(NC(C)=O)ccc3o2)cc1,inactive
22,Cn1nc([N+](=O)[O-])nc1Sc1ccc(C(C)(C)C)cc1,inactive

row,Compound,Potency
1,COc1ccc(C2C(=O)N(C3CCCCC3)CC(=O)N2Cc2ccccc2Cl)cc1OC (stereo unspecified),inactive
2,Cn1cc([N+](=O)[O-])c(C(=O)Nc2cnn(Cc3ccc(F)cc3)c2)n1,inactive
3,O=C(NCc1ccccn1)[C@@H]1CCCN1C(=O)[C@@H]1CCCN1C(=O)c1ccccc1,inactive
4,Cn1ncc2c(Nc3cccc4ccccc34)ncnc21,inactive
5,C=CCNC(=O)COc1coc(CN2CCN(Cc3ccccc3)CC2)cc1=O,inactive
6,O=C1Cc2cc(S(=O)(=O)Nc3cccc(F)c3)ccc2N1,inactive
7,COc1ccccc1CNCc1cccs1,inactive
8,O=C1C2C3C=CC(C4CC34)C2C(=O)N1/N=C/c1ccc(-c2ccccc2[N+](=O)[O-])o1 (stereo unspecified),18.4 µM (active)
9,COc1cc(CN2CCC(C(N)=O)CC2)ccc1OCc1ccccc1,inactive
10,Cc1cc(C)nc(/N=C2\NC(=O)CC(C(=O)O)N2c2ccc(Cl)cc2Cl)n1 (stereo unspecified),inactive
11,CC1Cc2ccccc2N1CC(=O)Nc1ccc2c(c1)OC(F)(F)O2 (stereo unspecified),inactive
12,Nc1nc(SCC(=O)NNc2c(Cl)cc(Cl)cc2Cl)n[nH]1,inactive
13,COC(=O)c1ccc(OCC(O)CN(CCO)CC(O)Cn2ccc3ccccc32)cc1 (stereo unspecified),inactive
14,CCOc1cc(C(C(=O)NCC2CCCO2)N(C(=O)Cn2nnc3ccccc32)c2cccc(OC)c2)ccc1O (stereo unspecified),inactive
15,COc1ccc(-n2cc(CNC3CCOCC3)c(-c3cccc(F)c3)n2)cc1,20.6 µM (active)
16,COC(=O)Cc1[nH]n(-c2nc3ccccc3s2)c(=O)c1C(C)=Nc1ccc(OC)cc1,3.26 µM (active)
17,CCOc1c(OC)cccc1C(=O)NCC1(c2ccccc2)CCCC1,6.51 µM (active)
18,O=[N+]([O-])c1cccc(C2=NCCS2)c1,inactive
19,Nc1cccc(-c2cncc(N3CCN(Cc4ccccn4)CC3)n2)c1,inactive
20,CCSc1nnc(NC(=O)c2cc(=O)c3cc(C)c(C)cc3o2)s1,inactive
21,CCOC(=O)c1c(-c2ccccc2)oc2cc(Br)c(O)cc12,inactive
22,Cc1nc(N2CCOCC2)c2c(C)c(C(=O)Nc3ccc(C(F)(F)F)cc3)sc2n1,18.4 µM (active)

row,Compound,Potency
1,COc1cccc(NC(C)=[N+](C)CCNS(=O)(=O)c2ccc(Cl)cc2)c1,inactive
2,NC(=O)c1ncn([C@@H]2O[C@H](CN=C3NS(=O)(=O)c4ccccc43)[C@@H](O)[C@H]2O)n1,inactive
3,COc1ccc(C(=O)NCC(=O)N/N=C/c2ccc([N+](=O)[O-])o2)cc1OC,5.17 µM (active)
4,Cc1noc(C)c1-c1nc(CSc2ccc(Cl)cc2)no1,inactive
5,Cc1[nH]c(=O)c(C(=O)/C=C/c2ccccc2)c2c1CCCC2,5.8 µM (active)
6,CC(C)CNc1ncnc2c1nnn2C,inactive
7,CC(=O)C1=C(O)C(=O)N(c2ccc(Br)cc2)C1c1ccc([N+](=O)[O-])cc1 (stereo unspecified),inactive
8,COCC(=O)Nc1nnc(COc2ccccc2)s1,inactive
9,O=C(NC(=S)Nc1ccc(S(=O)(=O)N2CCOCC2)cc1)c1ccccc1[N+](=O)[O-],inactive
10,O=C(CC1CCCCC1)NCc1ccco1,inactive
11,O=C(Cn1ncc2c3ccccc3n(Cc3ccccc3)c2c1=O)NC1CCCCCC1,3.66 µM (active)
12,O=c1cc(CSc2ccccn2)nc(N2CCN(c3ccccc3)CC2)[nH]1,inactive
13,O=C(CSCc1ccccc1)N1CCc2ccccc21,inactive
14,CCOC(=O)c1cc2cc(OC)ccc2n1C1CCN(C)CC1,18.4 µM (active)
15,Cc1cccc(NC(=O)CN2C(=O)CNC2=O)c1,inactive
16,CCOc1ccc(N(CC)C(=O)c2cc3c(=O)oc4ccccc4c3s2)cc1,inactive
17,Cc1ccc(C(=O)O)cc1N1C(=O)CCCC1=O,inactive
18,COc1ccc(Cn2cccc(NC(=O)Nc3ccc(C#N)cc3)c2=O)cc1,inactive
